Source: PubChem BioAssay (NCI)
The panel holds about 79,000 compounds, 15% with a hit somewhere; the sample as a whole holds those more often. Activity calls are given as the source filed them. Cut-off read from the data, not from the text of the source: active = growth inhibition above about 70%; inactive = the rest.

Experiments:
[1] = NCI Yeast Anticancer Drug Screen. Data for the rad50 strain (AID 155);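 note: 0% = growth of vehicle-only cultures of the same strain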; conditions: S. cerevisiae rad50 strain growth inhibition; at 50.0 µM; active compounds read high
How it was run: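 Compounds were tested on a yeast strain with an engineered DNA damage repair alteration; the reported value is growth inhibition normalised to vehicle treatment.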

[2] = NCI Yeast Anticancer Drug Screen. Data for the mec2-1 strain (AID 157); conditions: S. cerevisiae mec2-1 strain, at 50.0 µM, active compounds read high
How it was run: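 Using mec2-1 yeast: add compound, measure growth, express inhibition versus vehicle-treated cultures.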

[3] = NCI Yeast Anticancer Drug Screen. Data for the sgs1 mgt1 strain (AID 161);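 note: 0% = growth of cultures given vehicle only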; conditions: S. cerevisiae sgs1 mgt1 strain, at 50.0 µM, active compounds read high
How it was run: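 Compounds are added to genetically altered yeast, and growth is compared with cultures given vehicle alone to give percent inhibition.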

[4] = NCI Yeast Anticancer Drug Screen. Data for the cln2 rad14 strain (AID 165);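 note: 0% = growth equal to vehicle treated cultures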; conditions: S. cerevisiae cln2 rad14 strain, at 50.0 µM, active compounds read high
How it was run: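 Yeast strain cln2 rad14, bearing defects in cell cycle control and DNA repair, serves as the test system; values reflect growth inhibition compared with vehicle.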

[5] = NCI Yeast Anticancer Drug Screen. Data for the bub3 strain (AID 167); conditions: S. cerevisiae bub3 mutant strain, at 50.0 µM, active compounds read high
How it was run: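 Growth of a checkpoint-deficient yeast mutant is measured after compound exposure. Values represent inhibition relative to vehicle.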

[6] = NCI Yeast Anticancer Drug Screen. Data for the mlh1 rad18 strain (AID 175); conditions: S. cerevisiae mlh1 rad18 strain growth inhibition; at 50.0 µM; active compounds read high
How it was run: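 Steps: expose repair-defective yeast to compound; measure growth; express inhibition against vehicle-treated controls.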

Measured: growth inhibition

CCN(CC)CCN(C(=Nc1ccccc1)N1CCOCC1)c1ccccc1
inactive: [1] -19.8% | [2] -40.5% | [3] 3.6% | [4] -3.8% | [5] 4.8% | [6] -11.9%

O=C1C(c2[nH]c3ccc(F)cc3c2O)=Nc2ccc(F)cc21
inactive: [1] 8.7% | [2] 10.9% | [3] 22.9% | [4] 9.4% | [5] 0% | [6] 19.1%

Cc1cc2cc3oc(C)cc3cc2o1
inactive: [1] 6.3% | [2] -6.45% | [3] -7.8% | [4] -45.6% | [5] -0.8% | [6] 3.25%

[N-]=[N+]=Nc1c(Cc2ccccc2)c(Cl)nc2ccccc12
inactive: [1] 40.5% | [2] 57.9% | [3] 62.5% | [4] 53.7% | [5] 65% | [6] 40.8%

CN(C)C(=O)Nc1cccc(OC(=O)NCCCl)c1
inactive: [1] 6.55% | [2] 52.5% | [3] 30.7% | [4] 0.9% | [5] 41% | [6] 20.7%

C=COC(=O)c1ccccc1O
inactive: [1] -32.7% | [2] -34% | [3] -22.3% | [4] 3.8% | [5] -36.8% | [6] -5.55%

Fc1ccc(C2=NOC3COC4C=CC=CC4OCC23)cc1 (stereo unspecified)
inactive: [1] -29.2% | [2] -34.9% | [3] -22.9% | [4] -9.15% | [5] -45.1% | [6] -42.2%

CCCCCOc1nc2c(c(=O)n(C)c(=O)n2C)n1C
inactive: [1] -0.4% | [2] -2.55% | [3] 4.65% | [4] -17.6% | [5] 3.45% | [6] 0.85%

CCCCCCCC(C)(O)C#CC(C)(O)CCCCCCC (stereo unspecified)
inactive: [1] 4.35% | [2] -4.15% | [3] 4.85% | [4] -20.6% | [5] 5.05% | [6] 13.3%

CCCCC/C(C)=C(\C#N)C(=O)OC
inactive: [1] -5.4% | [2] -29.1% | [3] -19.2% | [4] -15.3% | [5] -34% | [6] -27.4%

CCc1ccc(COC(=O)NC)nc1
inactive: [1] 38% | [2] -0.75% | [3] 4% | [4] -18% | [5] -0.2% | [6] 19.6%

CC1(C)CNC(=O)C2(C=NC(C)(C)CNC(=O)C3(C=N1)CCCO3)CCCO2 (stereo unspecified)
inactive: [1] -10.2% | [2] -5.6% | [3] -36.2% | [4] -8.55% | [5] -17.6% | [6] -11.2%

ClCCCc1ccccc1C1=NCCc2ccccc21
inactive: [1] 28.4% | [2] 19% | [3] -14.5% | [4] 3.25% | [5] -14.7% | [6] 9.9%

COc1ccc2c(c1)CC[C@@H]1[C@@H]2CC[C@]2(C)C(=O)/C(=N/O)C[C@@H]12
inactive: [1] -15% | [2] 4.85% | [3] 1.85% | [4] -34% | [5] 31.5% | [6] -14.2%

Cc1nc(Nc2ccc(Cl)c(Cl)c2)sc1C(/C=C/c1ccc2c(c1)OCO2)=N/Nc1ccc([N+](=O)[O-])cc1[N+](=O)[O-]
inactive: [1] -21.2% | [2] -14.3% | [3] 3.75% | [4] 3.45% | [5] -9.55% | [6] 2.45%

CCC1C(C#N)(C#N)C1(C#N)C#N
inactive: [1] -4.7% | [2] 21.8% | [3] 7.45% | [4] 0.35% | [5] 1.45% | [6] 12.2%

NC(=O)c1csc(C2O[C@@H](COP(=O)(O)OP(=O)(O)OC[C@H]3OC(n4cnc5c(N)ncnc54)[C@H](O)[C@@H]3O)[C@H](O)[C@@H]2O)n1 (stereo partly specified)
inactive: [1] 28.8% | [2] -0.75% | [3] -0.55% | [4] -37.5% | [5] 2.75% | [6] 10.9%

COC(=O)[C@]1(C)CCC[C@@]2(C)C1CC[C@@]13C=C(C(C)C)[C@@H](CC1=O)CC23 (stereo partly specified)
inactive: [1] 10.7% | [2] 4.7% | [3] -1.7% | [4] 32.7% | [5] 26.4% | [6] 19.1%

CN(NC(=O)c1cccs1)C1=NCCN1
inactive: [1] -25.9% | [2] -23.2% | [3] -24.9% | [4] 7.25% | [5] 18.4% | [6] -7.7%

CC1CC(C)(C)NC(C2CCC=CO2)O1 (stereo unspecified)
inactive: [1] 5.2% | [2] -3.9% | [3] -7% | [4] -20.6% | [5] -18.6% | [6] 5.9%

COC(=O)C1(CCC(C)=O)CCC(C)C1=O (stereo unspecified)
inactive: [1] 2.55% | [2] -4.5% | [3] 1.2% | [4] 0.2% | [5] -19.6% | [6] -9.8%

CCN(CC)C(=O)N1C=CC(C)C=C1
inactive: [1] -30.4% | [2] -15.1% | [3] -15.4% | [4] -43.1% | [5] 10.9% | [6] 5.5%

[N-]=[N+]=Nc1ccnc2cc(C(F)(F)F)ccc12
inactive: [1] -31.5% | [2] 3.35% | [3] -2.25% | [4] -36.7% | [5] 4.45% | [6] 11.1%

O=S(=O)(Nc1cccc(F)c1)c1ccc(F)cc1
inactive: [1] -12.5% | [2] -10.4% | [3] -3.6% | [4] 0.3% | [5] -9.95% | [6] 11.6%

O=COC1CCCCCC1
inactive: [1] -8.55% | [2] -28.9% | [3] -11.1% | [4] 7.9% | [5] -5.9% | [6] 12.9%

CCN=C(N(CC)CC)N(CC)CC
inactive: [1] -12.1% | [2] 10.2% | [3] 2.95% | [4] -24.4% | [5] 62.7% | [6] 4.3%

O=C(Cl)C=Cc1ccc([N+](=O)[O-])cc1 (mixture of isomers)
inactive: [1] 4.7% | [2] 6.7% | [3] -0.25% | [4] -6.65% | [5] 2.15% | [6] 1.95%

CCOC(=O)C(C)(Br)C(Br)c1ccc([N+](=O)[O-])cc1 (stereo unspecified)
active: [1] 96.8% | [2] 93.2% | [3] 96.9% | [5] 80.9% | [6] 97%
inactive: [4] 42.7%

Cc1ccc(S(=O)(=O)Nn2c(O)c(C#N)c(-c3ccc(N(C)C)cc3)c(C#N)c2=O)cc1
inactive: [1] -6.7% | [2] -20.1% | [3] -44.5% | [4] 1.7% | [5] -19.1% | [6] -20.9%

NC1=NC(c2ccccc2O)CC(=O)N1 (stereo unspecified)
inactive: [1] -6.4% | [2] -8.25% | [3] -12.9% | [4] -32.6% | [5] -3.9% | [6] -6.35%

BrCCCCCBr
inactive: [1] 12.4% | [2] 6.3% | [3] 1.5% | [4] -48.5% | [5] -5.45% | [6] 15.6%

COc1ccc2c(c1O)C1(CCN(C)C)CC(=O)CCC1C=C2 (stereo unspecified)
inactive: [1] 13.2% | [2] -11.5% | [3] 9.55% | [4] 6.2% | [5] 25.5% | [6] 12.4%

COc1ccc(C2CC(c3ccccc3)=Nc3ccccc3S2)cc1OC (stereo unspecified)
inactive: [1] 0.25% | [2] -26.3% | [3] 11.7% | [4] 4.15% | [5] 2.4% | [6] 3.75%

CC(=O)NCCC1CN(C(=O)/C=C/I)c2ccccc21 (stereo unspecified)
inactive: [1] -8.4% | [2] 30.4% | [3] 4.55% | [4] 37.7% | [5] 24.6% | [6] -17.4%

CC1(C)CC(=O)C(N=Nc2ccccc2)=C(O)C1
inactive: [1] 0.7% | [2] 2.3% | [3] -2.55% | [4] -49.4% | [5] 24.2% | [6] -0.75%

CN1C(=O)C(O)CC1c1ccccc1C(F)(F)F (stereo unspecified)
inactive: [1] 11.7% | [2] 4.2% | [3] 31.2% | [4] 17.9% | [5] 5.05% | [6] -30.6%

COc1cc(C(C)c2cc3c(cc2O)OCO3)cc(OC)c1OC (stereo unspecified)
inactive: [1] -31.2% | [2] -26.1% | [3] -15.6% | [4] 8.5% | [5] 26.8% | [6] -16.4%

N#Cc1c(F)cccc1N1CCSCC1
inactive: [1] 3.5% | [2] -17.8% | [3] 14.3% | [4] 25.4% | [5] 11.5% | [6] -0.55%

CCCCCC/C=C/CCCCCCCc1cccc(OC)c1 (tested in a mixture with another compound)
inactive: [1] 3.85% | [2] -5.9% | [3] 3.6% | [4] -14.7% | [5] 1.25% | [6] 12.1%

C=CCCCCCCCCCCC
inactive: [1] -11.3% | [2] -11.2% | [3] -14.1% | [4] 11.7% | [5] 1.95% | [6] -4.9%

C=C(CC/C=C\CO)[Si](C)(C)C
inactive: [1] -10.5% | [2] -20.1% | [3] 1.05% | [4] 7.35% | [5] 9.95% | [6] -9.5%

CN(C)CCCNc1ccnc2cc([N+](=O)[O-])ccc12
inactive: [1] 10.2% | [2] 3.3% | [3] 4.4% | [4] -4.1% | [5] -1.3% | [6] -17.1%

NC(=O)N=P(c1ccccc1)(c1ccccc1)c1ccccc1
inactive: [1] -9.9% | [2] 12.6% | [3] -6% | [4] 7.75% | [5] 3% | [6] -12.9%

COc1cc([C@@H]2OCC3C(c4ccc5c(c4)OCO5)OCC32)cc(OC)c1OC (stereo partly specified)
inactive: [1] 9.9% | [2] -17.2% | [3] 24.2% | [4] 28.6% | [5] 43.4% | [6] 18.4%

OCCOCCNc1ncnc2cc(Cl)ccc12
inactive: [1] -12.4% | [2] -14.7% | [3] 5.25% | [4] -14.2% | [5] 7.2% | [6] 4.2%

CC(C)CCCCCCCCCCCCC(=O)NCC(=O)NC1C(C)OC(Nc2ncnc3c2ncn3C)C(O)C1O (stereo unspecified)
inactive: [1] 10% | [2] -14.5% | [3] 9.3% | [4] 15.6% | [5] 4.05% | [6] 11.4%
